The record followed here is PubChem BioAssay (Tox21).

Records with an inconclusive call do not appear. A number with no mark means an inactive call. Calls of active or inactive are those of the source. Calls follow the shape of the dose curve; as a rule, active = well fitted activation curve with a large enough effect in the signal ratio in the repeat runs (not every such curve was filed as active); inconclusive = weak or mixed curves; inactive = flat fitted curve, though single readings scatter; the % refers to the signal ratio.
% is scaled to controls: 0 for no effect and ±100 for the full control effect.

This experiment can be described thus: qHTS assay to identify small molecule agonists of the TGF-beta/Smad signaling pathway (AID 1346859). To be noted: SBE-bla HEK293T, TGF-beta/Smad beta-lactamase reporter, 5 h; series mostly up to 76.8 µM. The text has this:
U.S. Tox21 Program National Center for Advancing Translational Sciences [NCATS] NIH Chemical Genomics Center [NCGC] U.S. Environmental Protection Agency [EPA] National Institutes of Environmental Health Sciences [NIEHS] National Toxicology Program [NTP] U.S. Food and Drug Administration [FDA] Tox21 Assay Overview: Transforming growth factor beta (TGF-beta) superfamily consists of a large number of structurally related dimeric proteins that act as hormones or local mediators in regulating a wide range of biological functions. This superfamily includes TGF-betas themselves, the bone morphogenetic proteins (BMPs) and the activins. These ligands induce oligomerization of serine/threonine receptor kinases and phosphorylate the cytoplasmic signaling molecules of Smad protein family. CellSensor SBE-bla HEK 293T cell line (Life Technologies, Carlsbad, CA), responsive to TGF-beta was used to screen Tox21 10K compound library for identification of agonists/antagonists of the Smad signaling pathway. This cell line contains a beta-lactamase reporter gene under control of the Smad binding element (SBE) stably integrated into HEK 293T cells.
Tox21 Assay Protocol Summary: SBE-bla HEK 293T cells were dispensed at 4,000/well in 6 uL of assay medium into black wall/clear-bottom 1536-well plates using a Multidrop Combi (ThermoFisher Scientific, Waltham, MA) dispenser. After the assay plates were incubated at 37 C and 5% CO2 for an overnight, 23 nL of compounds dissolved in DMSO, positive controls or DMSO only was transferred to the assay plate by a Pintool station (Kalypsys, San Diego, CA). The assay plates were incubated at 37 C and 5% CO2 for 5 hr. One uL of LiveBLAzer B/G FRET substrate (Life Technologies) was added using a Flying Reagent Dispenser (Aurora Discovery, San Diego, CA) and the plates were incubated at room temperature for 2 hr. Fluorescence intensity (405 nm excitation, 460 nm and 530 nm emissions) was measured using an Envision plate reader (PerkinElmer, Shelton, CT).
Regarding `Cc1c(NC(C)C)c(=O)n(-c2ccccc2)n1C`, the molecule was classed as inactive.

For the molecule `O=C(O)c1ccccc1OP(=O)(O)O`, the outcome was inactive.

Take `CCCCCCCCS(=O)(=O)Cl`: the call was inactive.

As for `CCCCCCCCCCCCCC=O`, the activation is -2.78% [at 6.97 µM].

Take `NS(=O)(=O)c1ccccc1Cl`: the result was inactive.

`N=C(N)c1ccc(OCCCOc2ccc(C(=N)N)cc2)cc1`: the molecule was classed as inactive.

On to `CCCCCCCCCCCC`, for which the result was inactive.

As for `ClC(Cl)(Br)Br`, the call was inactive.

Consider `CC/C=C\CC/C=C/CO`, for which the result was inactive.

In the case of `CCCN(CCC)CCc1cccc2c1CC(=O)N2`, the outcome was inactive.

`NS(=O)(=O)c1cc2c(cc1Cl)NC(C1CC3C=CC1C3)NS2(=O)=O` (stereo not given): the molecule was called inactive.

For the molecule `CCc1cccc2c(CCO)c[nH]c12`, the result was inactive.

In the case of `CC(C)NCCCC1(C(N)=O)c2ccccc2-c2ccccc21`, the outcome was inactive.

In the case of `O=C(CCCN1CCN(c2ccccn2)CC1)c1ccc(F)cc1`, the result was inactive.

For the molecule `CCN(CC)CCOCCOC(=O)C1(c2ccccc2)CCCC1`, the outcome was inactive.

Consider `CC(C)(C)c1ccc(O)c(O)c1`, for which the result was inactive.

Regarding `COC(=O)c1ccc(C)cc1C1=NC(C)(C(C)C)C(=O)N1` (stereo not given), the molecule was called inactive.

For the molecule `O=C(c1ccccc1)C1CCCCC1`, the outcome was inactive.

With `CCCCOCCOCCOCCCC`, the molecule was called inactive.

Regarding `Cc1ccc(=O)n(-c2ccccc2)c1`, the molecule was called inactive.

Regarding `CCN1CCC[C@H]1CNC(=O)c1c(O)c(Cl)cc(Cl)c1OC`, the molecule was classed as inactive.

As for `CCS(=O)(=O)c1ccc(OC)c(C(=O)OC)c1`, the molecule was called inactive.

On to `CC(=O)Nc1ccc(S(N)(=O)=O)cc1`, for which the outcome was inactive.

On to `CC(C[N+](C)(C)C)OC(N)=O` (stereo not given), for which the molecule was called inactive.

With `CC1(C)C(O)C(C)(C)C1O` (stereo not given), the outcome was inactive.

For `O=C1NC(=O)[C@@]2(CCOc3ccc(F)cc32)N1`, the call was inactive.

For the molecule `CO[Si](CCCOCC1CO1)(OC)OC` (stereo not given), the molecule was called inactive.

In the case of `CCCCCSCCCCC`, the call was inactive.

For the molecule `C/C=C(\C)C#N`, the outcome was inactive.

For `CC(=O)OCC(CCn1cnc2cnc(N)nc21)COC(C)=O`, the molecule was classed as inactive.

For `C1OCOCO1`, the molecule was classed as inactive.

Take `N[C@H]1CN(c2c(F)cc3c(=O)c(C(=O)O)cn(C4C[C@H]4F)c3c2Cl)CC12CC2` (stereo not given in full): the molecule was classed as inactive.

As for `CCc1nccnc1CC`, the activation is 1.18% [at 15.8 µM].

`COc1ccc2c(c1)CCCC2=O`: the result was inactive.

As for `NCCCNCCSP(=O)(O)O`, the activation was 0.256% [at 6.97 µM].

In the case of `Brc1c(NC2=NCCN2)ccc2nccnc12`, the molecule was called inactive.

`CS(=O)(=O)O`: the result was inactive.

Turning to `CN1CC(=O)NC1=N`, the result was inactive.

`CCN(Cc1ccncc1)C(=O)C(CO)c1ccccc1` (stereo not given): the outcome was inactive.

In the case of `CCOC(=O)CC(C)=O`, the molecule was classed as inactive.
